Assay results published in PubChem BioAssay AID2069 (Sanford-Burnham Center for Chemical Genomics, 2009).
Hit rate of the full screen: of about 1,200 compounds, about 210 (18%) were called active. What follows is part of a selection rich in actives, with near analogues and random picks from the rest. Unmarked numbers belong to inactive results. Cut-off read from the data, not from the text of the source: active = inhibition above about 30%; inactive = the rest.

test: HTRF signal interference by compounds, confirmation, artefact control for SUMOylation inhibitor project, biochemical, uHTS (AID 2069); details: HTRF interference counterscreen, fluorescence, at 35 µM, active compounds read high

| SMILES | inhibition |
| --- | --- |
| Cc1ccsc1C(=O)C1CCCN(Cc2ccc(-n3cccn3)cc2)C1 (stereo unspecified) | 30.6% (active) |
| CCCCn1c(NS(=O)(=O)c2ccc(C)cc2)c(C(=O)OCC)c2nc3ccccc3nc21 | 58% (active) |
| N#C/C(=C(/O)c1ccc(S(=O)(=O)N(CCCl)CCCl)cc1)c1nc2ccccc2[nH]1 | 28.4% |
| O=C(N/N=C/c1c(O)n(Cc2ccco2)c(=O)[nH]c1=O)c1ccccc1O | 22.9% |
| CCC(C)NC(=O)c1c(N)n(CC2CCCO2)c2nc3ccccc3nc12 (stereo unspecified) | 32.5% (active) |
| O=C1NC(=O)N(Cc2ccco2)C(=O)/C1=C\c1cccn1CCOc1ccc(Cl)cc1 | -5.15% |
| CCCCn1c(N)c(C(=O)OCC2CCCO2)c2nc3ccccc3nc21 (stereo unspecified) | 28.1% |
| CC(C)CCNC(=O)c1c(N)n(CC2CCCO2)c2nc3ccccc3nc12 (stereo unspecified) | 30.4% (active) |
| CCCCn1c(NC(=O)c2ccco2)c(C(=O)OCC)c2nc3ccccc3nc21 | 22.1% |
| CC(C)[C@H]1C(=O)N2CCC[C@H]2[C@]2(O)O[C@](NC(=O)[C@@H]3C=C4c5cccc6[nH]cc(c56)C[C@H]4N(C)C3)(C(C)C)C(=O)N12 | 12.3% |
| CN1CCC2(CC1)C(C#N)=C(N)NC(S)=C2C#N | 76.5% (active) |
| CCCNC(=O)c1c(N)n(Cc2ccc3c(c2)OCO3)c2nc3ccccc3nc12 | 9.15% |
| CN1C[C@H](CO)C=C2c3cccc4[nH]cc(c34)C[C@H]21 | 36.9% (active) |
| COCCCn1c(N)c(C(=O)NCc2ccco2)c2nc3ccccc3nc21 | 34.1% (active) |
| c1ccc2c(NC3=NCCS3)cccc2c1 | -3.5% |
| COCCNC(=O)c1c(N)n(CCC(C)C)c2nc3ccccc3nc12 | 34.7% (active) |
| CCC(C)NC(=O)c1c(N)n(Cc2ccc3c(c2)OCO3)c2nc3ccccc3nc12 (stereo unspecified) | 24.4% |
| COc1cc(C(c2c(C)[nH]n(-c3ccccc3)c2=O)c2c(C)[nH]n(-c3ccccc3)c2=O)cc(OC)c1OC | 3.8% |
| CC(C)CCn1c(N)c(C(=O)NCc2cccs2)c2nc3ccccc3nc21 | 15.4% |
| COCCCn1c(N)c(C(=O)NCCC(C)C)c2nc3ccccc3nc21 | 24.1% |
| COCCCn1c(N)c(C(=O)OCCOC)c2nc3ccccc3nc21 | 29.9% |

| SMILES | inhibition |
| --- | --- |
| CC(C)CCNC(=O)c1c(N)n(Cc2ccc3c(c2)OCO3)c2nc3ccccc3nc12 | 19.7% |
| O=C(O)CC1OCC=C2CN3CCC45C6=CC(=O)C(=O)C([N+](=O)[O-])=C6NC4C1C2CC35 (stereo unspecified) | 60.8% (active) |
| CCN(CC)c1ccc([N+](=O)[O-])c2cccnc12 | -11.9% |
| Cc1[nH]n(-c2ccccc2)c(=O)c1C(c1ccc([N+](=O)[O-])cc1)c1c(C)[nH]n(-c2ccccc2)c1=O | -5.95% |
| COc1ccc(Cn2c(N)c(C(=O)NCc3ccco3)c3nc4ccccc4nc32)cc1 | 11.2% |
| Cc1c(CC(=O)N2C[C@H]3C[C@@H](C2)c2cccc(=O)n2C3)c(=O)oc2c(C)c(O)ccc12 | 50.5% (active) |
| O=C(c1cccn2c(=O)c3ccc(Cl)cc3nc12)N1CCC2(CC1)OCCO2 | 48.9% (active) |
| CCCCn1c(N)c(C(=O)OCCOC)c2nc3ccccc3nc21 | 28.8% |
| O=C(O)c1ccc2c(c1)C1C(Cl)C(Sc3ccccc3[N+](=O)[O-])CC1C(c1cccc([N+](=O)[O-])c1)N2 (stereo unspecified) | -6.5% |
| O=C1NC(=S)NC(=O)C1=Cc1cccn1-c1ccc(O)cc1 | 21.8% |
| CN1CCN(c2ccc3nccnc3c2)CC1 | 40.9% (active) |
| CCCNC(=O)c1c(N)n(CC2CCCO2)c2nc3ccccc3nc12 (stereo unspecified) | 42% (active) |
| CC(C)OCCCNC(=O)c1c(N)n(CC2CCCO2)c2nc3ccccc3nc12 (stereo unspecified) | 51.1% (active) |
| CC(C)CNC(=O)c1c(N)n(Cc2ccc3c(c2)OCO3)c2nc3ccccc3nc12 | 15.9% |
| CCC(C)NC(=O)c1c(N)n(CCCOC)c2nc3ccccc3nc12 (stereo unspecified) | 36.5% (active) |
| O=C(O)CCn1cc(C=C2C(=O)NC(=O)NC2=O)c(-c2ccc(Br)cc2)n1 | -3.4% |
| Cc1cc(/C=C2\C(=O)NC(=O)N(Cc3ccccc3)C2=O)c(C)n1-c1ccc(Cl)c(C(=O)O)c1 | 34.7% (active) |
| Nc1c(C(=O)NCCCc2ccccc2)c2nc3ccccc3nc2n1Cc1cccs1 | 8% |
| CN1CCN(c2ccc(S(C)(=O)=O)cc2[N+](=O)[O-])CC1 | -0.45% |
| O=C(O)c1cccc2c1NC(c1cccc([N+](=O)[O-])c1)C1CC(Sc3ccccc3[N+](=O)[O-])C(Cl)C21 (stereo unspecified) | 26.1% |
| COCCCn1c(N)c(C(=O)Nc2ccccc2)c2nc3ccccc3nc21 | 7.4% |

| SMILES | inhibition |
| --- | --- |
| CN1CCc2nc3sc(C#N)c(N)c3c(-c3cccs3)c2C1 | 14.3% |
| COCCNC(=O)c1c(NC(=O)c2ccco2)n(Cc2ccccc2)c2nc3ccccc3nc12 | 17.8% |
| CC(=O)c1ccc2c(c1)C1C(Cl)C(Sc3ccccc3[N+](=O)[O-])CC1C(c1ccccc1[N+](=O)[O-])N2 (stereo unspecified) | -3.55% |
| CCCCNC(=O)c1c(N)n(CCCOC)c2nc3ccccc3nc12 | 30.9% (active) |
| COc1ccc(Cc2nccc3cc(OC)c(OC)cc23)cc1OC | -2.9% |
| CCCCn1c(NS(=O)(=O)c2ccccc2)c(C(=O)OCC)c2nc3ccccc3nc21 | 70.9% (active) |
| O=C1NC(=O)N(Cc2ccco2)C(=O)/C1=C/c1ccc(-c2cccc([N+](=O)[O-])c2)o1 | 14.7% |
| CCOCCCn1c(N)c(C(=O)Nc2sc3c(c2C(=O)OC)CCCC3)c2nc3ccccc3nc21 | -2.4% |
| O=c1[nH]c(O)c(/C=C2/C=CC(c3cc(Cl)ccc3Cl)=N2)c(=O)[nH]1 | 18.3% |
| Cc1ccccc1-n1c(O)c(/C=N/NC(=O)c2ccccc2O)c(=O)[nH]c1=S | 3.4% |
| CCOC(=O)c1c(NC(=O)c2c(N)n(CCCOC)c3nc4ccccc4nc23)sc2c1CCCC2 | -0.35% |
| CCCCCn1c(N)c(C(=O)NCc2cccs2)c2nc3ccccc3nc21 | 12.7% |
| CC(=O)c1ccc2c(c1)C1C(Cl)C(Sc3ccccc3[N+](=O)[O-])CC1C(C(=O)O)N2 (stereo unspecified) | 5.25% |
| COc1ccc(OC)c(N2C(=O)NC(=O)/C(=C/c3ccc([N+](=O)[O-])s3)C2=O)c1 | -8.75% |
| COc1cc(Cn2c(N)c(C(=O)NCc3ccco3)c3nc4ccccc4nc32)cc(OC)c1OC | 11.6% |
| Nc1c(C(=O)NC2CCCC2)c2nc3ccccc3nc2n1CC1CCCO1 (stereo unspecified) | 27.9% |
| CCCCn1c(N)c(C(=O)NCc2cccs2)c2nc3ccccc3nc21 | 9.9% |
| O=c1[nH]c(O)c(/C=C2\C=Nc3ccc(OCc4ccccc4)cc32)c(=O)[nH]1 | 8.25% |
| Cn1c(O)c(/C=C2\N=c3ccccc3=C2CCNC(=S)NC2CC2)c(=O)n(C)c1=O | 13.3% |
